NS1 function inh = qHTS Assay for Inhibitors of Influenza NS1 Protein Function; Potency, µM (highest dose often 46.1 µM); actives 0.4% (n = 270,000); AID 2326, 2010; calls by dose curve; further: actives are rising curves; nearly all actives have a fitted effect of over 50% in size
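Read-out: OD600 growth recovery of NS1-expressing budding yeast. Cells grown overnight at 30C in -URA glucose medium, washed, resuspended and diluted 1:100 in 2% galactose assay medium, pH 6.0. Same strain lacking NS1 served as positive control.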
CHX counter = Cycloheximide Counterscreen for Small Molecule Inhibitors of Shiga Toxin | max response, % | cell reporter, cycloheximide protein synthesis inhibition counterscreen | actives 12% (n = 300,000) | AID 2314, 2010; in the data active means max response mostly above about 13%, no sharp cut-off; inactive means mostly below about 14%; further: read at 38.3 µM for the half of the compounds with a filed dose
Pf growth 96h = Primary qHTS for delayed death inhibitors of the malarial parasite plastid, 96 hour incubation; AID 504834, 2011; actives 6.9% (n = 320,000); P. falciparum luciferase reporter growth, 96 h; Potency, µM (doses to about 28.7 µM), hits mostly inhibitors
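Delayed-death screen, second-generation endpoint: infected erythrocytes, 2% hematocrit, 0.05% parasitemia final; 96 hours at 37 C, 5% CO2; luciferase detection reagent; luminescence decrease equals reduced growth.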
Shiga inhibitor = A qHTS for Small Molecule Inhibitors of Shiga Toxin; actives 9.2% (n = 290,000); inhibition, % at 38.7 µM; Vero cells, Shiga toxin protein synthesis inhibition reporter; in the data active means inhibition mostly above about 28%, no sharp cut-off; inactive means mostly below about 43%
Pf growth 48h = Primary qHTS for delayed death inhibitors of the malarial parasite plastid, 48 hour incubation; P. falciparum luciferase growth in erythrocytes, 48 h; Potency, µM (doses to about 28.7 µM), hits mostly inhibitors; actives 5.9% (n = 310,000)
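Here the parasites carry a stable luciferase gene and grow inside erythrocytes in Albumax-based RPMI medium with compound for one erythrocytic cycle. Activity is scored as loss of luminescent signal.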
Sm TGR block = qHTS Assay for the Inhibitors of Schistosoma Mansoni Peroxiredoxins; AID 485364, 2010; actives 3% (n = 360,000); Potency, µM (doses to about 114 µM), actives largely listed as inhibitors; Schistosoma mansoni thioredoxin glutathione reductase (TGR), Q962Y6; purified TGR, DTNB reduction, TNB absorbance 405 nm; further: nearly all actives have a fitted effect of over 60% in size
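Kinetic colorimetric format: TGR-catalysed, NADPH-driven DTNB reduction monitored via TNB absorbance. Enzyme dispensed at 20 nM; compound exposure 15 min at room temperature before reaction start.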
Hits are given with their value; - = inactive; ? = inconclusive; . = no result given; ! = a repeat was not active; [ ] = remark or other dose. The list is not random: actives were taken first. Their share in the collection is about 21%. Unless noted, the call rests on the fitted dose curve; in most records, active means well fitted curve in the direction sought with a large enough effect; inconclusive means small, poorly fitted or top-dose-only effect, or another doubt; inactive means no such curve, though single readings can be large; an effect the other way counts as inactive or inconclusive.

SMILES	NS1 function inh	CHX counter	Pf growth 96h	Shiga inhibitor	Pf growth 48h	Sm TGR block
COc1ccccc1CC(=O)Nc1ccc(-c2nnc(-c3ccco3)o2)cc1	-	24	-	-	8.3µM	-
COc1cc(-c2nnc(SCCOc3ccc(Cl)cc3C)o2)cc(OC)c1OC	.	.	.	.	.	-
O=C(O)c1cc(Cl)ccc1-c1ccc(/C=C/c2cc(C(F)(F)F)[nH]c(=O)n2)o1	-	-	9.28µM	-	-	?
COc1ccccc1OCCCn1cc(C(=O)C2CC2)c2ccccc21	-	-	?	-	12µM	-
COC(=O)CCC(=O)Nc1ccc(S(=O)(=O)Nc2nc(C)cc(C)n2)cc1	-	-	?	.	-	-
CCc1ccc(-c2cc(C(=O)N/N=C/c3ccccn3)[nH]n2)cc1	.	-	-	-	?	-
NC(=O)C1(N2CCCCC2)CCN(C(=O)Nc2ccc(F)cc2F)CC1	.	.	.	.	.	-
COc1ccccc1OCCCn1cc(C(C)=O)c2ccccc21	-	-	-	-	?	-
CSCCC(NS(=O)(=O)c1ccc(C)cc1)C(=O)NC1CCCCCC1 (stereo not given)	.	.	?	.	9.3µM	-
CCc1cccc(C)c1NC(=O)C1CCN(S(=O)(=O)c2cc(Br)cc3c2N(C(C)=O)CC3)CC1	.	.	.	.	.	-
CCC(C)NC(=O)CS(=O)Cc1nc(-c2ccccc2C)oc1C (stereo not given)	-	-	-	-	.	8.91µM
O=c1c2ccccc2nc(COc2ccccc2)n1/N=C/c1ccc(O)cc1O	-	16	-	94	-	-
C=CCn1c(=N)n(CC(=O)OC)c2ccccc21	-	-	12µM	-	-	-
CCN1CCN(C(=O)c2cnn(-c3ccc(F)cc3)c2-n2cccc2)CC1	.	.	.	.	.	-
O=C(/C=C\c1ccc2c(c1)OCO2)Nc1nnc(SCC(=O)OCc2ccccc2)s1	-	-	-	-	-	-
Cc1cc(C)cc(-n2c(SC(C)C(=O)NCc3ccc4c(c3)OCO4)nc3ccccc3c2=O)c1 (stereo not given)	-	-	-	-	13.1µM	-
O=C(CSc1n[nH]c(=O)n1C1CC1)c1ccc(F)cc1	-	13	-	-	-	-
O=C(Nc1ncc(Cc2ccccc2Cl)s1)C1CCCO1 (stereo not given)	-	54	?	49	-	-
O=C(NCCc1c[nH]c2ccccc12)C(=O)NCC(c1cccnc1)N1CCN(c2ccccc2)CC1 (stereo not given)	-	-	8.3µM	-	13µM	-
Cc1cc(NC(=O)c2ccc([N+](=O)[O-])o2)ccc1NC(=O)c1ccco1	.	36	-[1.15 µM]	97	8.3µM	?
CCN(CC)C(=O)c1ccccc1NS(C)(=O)=O	-	-	-	-	-	-
Cc1cccc(C(=O)Nc2cc(=O)n(C)c(=O)n2C)c1	-	-	-	-	-	-
COc1ccc(N2CC(C(=O)NCc3ccco3)CC2=O)cc1 (stereo not given)	-	-	-	-	-	20µM
COc1ccc(Cl)cc1C(=O)O/N=C(\N)c1ccncc1	-	-	?	57	?	-
COC(=O)C1=C(c2ccc(-c3ccccc3)c(F)c2)C[C@@H]2CC[C@H]1N2C(=O)NCCOc1ccc(OC)cc1	.	.	?	.	7.4µM	-
SMILES	NS1 function inh	CHX counter	Pf growth 96h	Shiga inhibitor	Pf growth 48h	Sm TGR block
COC(=O)C1=C(c2ccc(OC(F)(F)F)cc2)C[C@@H]2CC[C@H]1N2C(=O)NCc1cc(C)oc1C(F)(F)F	.	.	8.3µM	.	12µM	-
CCOC(=O)Cc1ccc(NC(=O)NCc2c(-n3cccc3)sc3c2CCCC3)cc1	.	.	.	.	.	-
O=C(COc1ccccc1)Nc1nc(-c2cccnc2)cs1	.	.	?	.	?	-
Cc1cccc(N2C(=O)N3[C@@H]4c5ccccc5OC[C@@H]4[C@@H](c4ccccc4)[C@]3(C)C2=O)c1	-	-	12µM	-	?	-
CCC(C)NC(=O)[C@@H]1CSC2c3ccccc3C(=O)N21 (stereo not given in full)	-	-	-	-	.	-
Cc1ccc(O)c(-c2cc3ccccc3[nH]2)c1	-	28	-	33	?	-
COc1ccc(S(=O)(=O)N(C)C)cc1NC(=O)CSc1nnc(-c2cccnc2)o1	.	-	-	-	-	-
CN(CC(=O)Nc1cc(S(=O)(=O)N2CCOCC2)ccc1Cl)C1CCS(=O)(=O)C1 (stereo not given)	-	-	-	-	-	-
Cc1cc2c(cc1C)NC(CC(=O)Nc1ccccc1SC(F)(F)F)C(=O)N2 (stereo not given)	.	.	.	.	.	-
Cc1cc(O)cc(C)c1Cl	.	.	8.5µM	.	15µM	.
O=C(CSc1nc2ccccc2[nH]1)N=Nc1c(O)[nH]c2ccccc12	-	16.7	-	-	-	-
COC(=O)C1=C(c2ccc(-c3ccccc3)c(F)c2)C[C@@H]2CC[C@H]1N2C(=O)NCCCOC(C)C	.	.	?	.	?	-
Cc1cccc(Cn2c(SCc3ccc(C(=O)N4CCCCCC4)cc3)nc3ccncc32)c1	.	-	.	-	.	-
Cc1ccc(NC(=O)CCSc2nnc(-c3ccco3)o2)cc1	-	-	?	-	-	-
COc1ccc(-c2csc(-c3cc4ccccc4oc3=N)n2)cc1	-	-	-	-	-	-
Cc1onc(-c2c(Cl)cccc2Cl)c1C(=O)N1CCOCC1	-	-	-	-	-	-
CN1[C@@H](CC(=O)c2ccccc2)CCC[C@H]1C[C@H](O)c1ccccc1	-	-	16.9µM!	-	13.5µM	-
CCOc1ccc(Nc2oc(-c3ccc(COc4ccc(C)cc4)o3)nc2C#N)cc1	.	.	.	.	.	-
CC(C)(C)OC1NS(=O)(=O)OCC1NCOC(Cl)(Cl)Cl (stereo not given)	-	-	-	-	-	0.45µM
Cc1ccc(-c2cc[n+](Cc3ccccc3)cc2)cc1	-	-	-	-	0.928µM	-
CCCNC(=O)CS(=O)Cc1nc(-c2ccccc2C)oc1C (stereo not given)	-	-	-	-	.	50.1µM
Oc1ccc(/C=N/n2c(COc3ccccc3)n[nH]c2=S)c(O)c1	-	-	-	-	.	-
COC(=O)C1=C(c2ccc(-c3ccccc3)c(F)c2)C[C@@H]2CC[C@H]1N2C(=O)NCCNC(C)=O	.	.	-	.	?	-
CC1=C(/C=C/C(C)=C\C=C\C(C)=C\C(=O)O)C(C)(C)CCC1	.	-	.	-	.	.
C[C@@]12CCC=C[C@H]1[C@H](c1ccc(F)c(/C=C/c3ccccc3)c1)N(Cc1ccccc1)C2=O	-	-	?	-	?	?
O=c1c2ccccc2nc(COc2ccccc2)n1/N=C/c1c[nH]c2ccccc12	-	-	-	-	-	-
Cc1cccc(NC(=O)c2nc[nH]c2C(=O)N[C@@H](CCCCNC(=O)OC(C)(C)C)C(=O)OC(C)(C)C)c1	?	-	6.6µM	-	4.7µM	-
CCOC(=O)CC(NC(=O)c1ccc(C)cc1)c1ccc(C)cc1 (stereo not given)	-	-	?	-	-	-
Cc1ccc(N(CC(=O)NCCc2ccc(F)cc2)S(=O)(=O)c2ccc(Cl)c([N+](=O)[O-])c2)c(C)c1	-	-	?	-	?	-

Source: PubChem
